Compound activity deposited in PubChem BioAssay by National Center for Advancing Translational Sciences (NCATS).
Marburg entry inh: blocks Marburg virus binding to or entry into cells. Potency, µM (highest dose often 37.8 µM), inactives show top-dose activity change, negative = inhibition, actives largely listed as inhibitors. actives 1.8% (n = 300,000). Marburg virus pseudotyped entry inhibition, cell reporter; calls by dose curve; tested in HEK293 cells; further: potency means the concentration at half of the fitted maximal effect; on the % scale 0 is the no-effect control and ±100 the full control effect
Lassa entry inh: inhibitors of Lassa virus binding or cell entry; Potency, µM (titrated, usually from 37.9 µM), for the others: top-dose activity change, negative = inhibition, actives largely listed as inhibitors; actives 1.2% (n = 300,000); Lassa virus pseudotype entry inhibition, cell reporter; calls by dose curve; tested in HEK293 cells; further: potency means the concentration at half of the fitted maximal effect; on the % scale 0 is the no-effect control and ±100 the full control effect; nearly all actives have a fitted effect of over 50% in size
Shiga inhibitor: Shiga toxin inhibition. actives 9.2% (n = 290,000). inhibition, % at 38.7 µM. Vero cells, Shiga toxin protein synthesis inhibition reporter; in the data active means inhibition mostly above about 28%, no sharp cut-off; inactive means mostly below about 43%; further: 0% is about no effect
HCV inhibitor: blocks hepatitis C virus; Huh7.5.1 HCVcc-Cre infection, luciferase reporter, 44 h; Potency, µM (titrated, usually from 41.8 µM), for inactives: at the top dose activity change, negative = inhibition, most hits filed as inhibitors; actives 3.4% (n = 340,000); AID 651820; active means well fitted inhibition curve with a large enough effect; inconclusive means small, poorly fitted or top-dose-only effect, or another doubt; inactive means no such curve, though single readings can be large or run the other way; further: potency means the concentration at half of the fitted maximal effect; on the % scale 0 is the no-effect control and ±100 the full control effect
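Compounds are dispensed onto cells plated 4 h earlier at 1,000 per well, with HCVcc-Cre virus (about 0.5 moi) added next. Following 44 h of culture, luminescent signal is measured for 15 sec after 15 min with substrate at room temperature.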
CHX counter: counter-screen for Shiga toxin inhibitors: cycloheximide protein synthesis inhibition; cell reporter, cycloheximide protein synthesis inhibition counterscreen; actives 12% (n = 300,000); max response, %; in the data active means max response mostly above about 13%, no sharp cut-off; inactive means mostly below about 14%; further: read at 38.3 µM for the half of the compounds with a filed dose; 0% is about no effect
FMDV inh: blocks foot and mouth disease virus; FMDV antiviral cell-based qHTS; Potency, µM (top dose mostly 57.9 µM), without a hit: top-dose activity change, negative = inhibition, most hits filed as inhibitors; actives 1.2% (n = 410,000); AID 1159524; calls by dose curve; tested in HEK293T cells; further: read-out not given here; potency means the concentration at half of the fitted maximal effect; on the % scale 0 is the no-effect control and ±100 the full control effect; nearly all actives have a fitted effect of over 45% in size
Starred values were filed as active, the others as inactive; i = inactive; ? = inconclusive; / = no result shown; + = active, no number; [ ] = remark or other dose. Most compounds without a hit are left out; they make up all but 13% or so of the library.

SMILES | Marburg entry inh | Lassa entry inh | Shiga inhibitor | HCV inhibitor | CHX counter | FMDV inh
CC#CC(=O)N1CCC(C(=O)Nc2ccc(Oc3ccccc3)nc2)CC1 | / | / | 86.8* | -8.8% | 34.4* | 10.4%
O=[N+]([O-])c1ccc(NC(=S)NCCc2ccccc2)cc1 | ? | ? | 63.7* | ? | 28.2* | 35.5%
Cc1c(Br)c([N+](=O)[O-])nn1CC(=O)Nc1ccc(C(N)=O)cc1 | / | / | -6.9 | 3.5% | -1.4 | 35.1%
Cc1onc(-c2c(F)cccc2Cl)c1C(=O)NNC(=O)C1CCN(Cc2cccc(F)c2)CC1 | ? | -2.7% | 14.4 | -5.3% | 0.8 | -23.1%
Cc1ccc(Cl)cc1NC1=C/C(=N\S(=O)(=O)c2cccs2)c2ccccc2C1=O | ? | 6.51µM* | -9.9 | 10µM* | -0.5 | 14.1µM*
CC1CCCC(C)N1C(=O)CSc1nc2ccccc2s1 (stereo not drawn) | 5.6% | ? | 126.2* | ? | 34.8* | 36.2%
CN(C)S(=O)(=O)c1cc(NC(=O)CN2CCN(c3ccc(O)cc3)CC2)ccc1Cl | ? | ? | 25.0 | 0.5% | -1.0 | -8.4%
CCn1c2ccc(/C(C)=N\O)cc2c2cc(/C(C)=N\O)ccc21 | -29.2% | 0.3% | -4.6 | 10µM* | 1.8 | -13.6%
Cc1nc(-c2ccc(-c3ccon3)s2)no1 | 10.0% | 10.0% | 53.2* | -7.4% | 21.0* | 38.5%
CCN(C(=O)c1cc2c(=O)oc3ccc(C)cc3c2s1)c1ccccc1C | 8.3%[46.1 µM] | 0.4%[46.1 µM] | / | / | / | ?
CN(/N=C/c1ccncc1)c1cnn(-c2ccc(F)c(Cl)c2)c(=O)c1Cl | -7.1% | 0.3% | 46.3* | 0.1% | 27.1* | -11.2%
Cc1ccc(NC(=O)CNCc2ccc(Cl)cc2Cl)cc1S(=O)(=O)N(C)C | ? | -13.3%[46.1 µM] | 10.8 | -14.0% | 4.2 | -1.3%
COc1cc(/C=N/NC(=O)CC2(C)OCCO2)cc(Br)c1O | / | / | 1.6 | 9.2% | 4.3 | -7.1%
Fc1ccc(Oc2cnc3ccccc3n2)cc1 | 7.4%[46.1 µM] | 0.4%[46.1 µM] | 39.2* | 5.1% | 22.3 | 6.4%
O=C(c1ccc(F)cc1)c1cc2ccccc2o1 | 14.5% | ? | 41.5* | -19.8% | 25.8* | 45.4%
C/C(=N/NC(=O)c1ccc(-c2ccccc2)cc1)c1cccc(O)c1 | 2.3%[46.1 µM] | -7.8%[46.1 µM] | 21.9 | -28.8% | 7.9 | -6.4%
COc1cccc(CNC(=O)CN2C(=O)NC(c3ccccc3)(c3ccccc3)C2=O)c1 | 5.4%[46.1 µM] | ? | / | ? | / | -18.5%
Cc1ccc2oc(C(=O)N3CCC(O)(c4cccc(C(F)(F)F)c4)CC3)c(C)c2c1 | ? | 5.6%[46.1 µM] | 63.2* | ? | 42.7* | 4.6%
COC(=O)C1=C(c2ccc(OCc3ccccc3)cc2)C[C@@H]2CC[C@H]1N2C(=O)NCCN1CCOCC1 | / | / | / | -10.5% | / | -10.1%
Cc1cnc(NC(=O)c2cccs2)s1 | ? | ? | 67.3* | 5.2% | 28.8* | 1.4%
COc1cc(/C=N/Nc2nncn2N)ccc1OCc1c(C)no[n+]1[O-] | -0.8% | / | 25.3 | ? | 13.0* | 6.8%
CC(=O)c1ccc(NC(=O)c2cnn3ccccc23)cc1 | / | / | 55.3* | ? | 43.9* | -52.9%
Cc1nnc(NC(=O)C(C)Sc2nnc(CCNC(=O)c3ccccc3F)n2C)s1 (stereo not drawn) | ? | -1.1% | -11.8 | -12.0% | -9.5 | -8.3%
CCOC(=O)CC1COCCN1C(=O)c1cc(COc2ccccc2SC)on1 (stereo not drawn) | / | / | / | / | / | 41.4%
COc1ccc(C(=O)NC(=S)NCc2ccccc2)cc1 | 22.3% | -6.6% | -1.3 | 20.6% | 5.5 | 38.7%
SMILES | Marburg entry inh | Lassa entry inh | Shiga inhibitor | HCV inhibitor | CHX counter | FMDV inh
O=c1c2cc3c(nc2ncn1Cc1ccccc1F)CCCC3 | / | ? | / | / | / | 21.1%
COc1ccc(OC)c(S(=O)(=O)N/N=C\c2c[nH]c3ccccc23)c1 | -13.2% | ? | 14.6 | 11.2µM* | 6.8 | 39.8%
COc1ccc(-c2noc(C3CCCN(C(=O)c4ccccc4OC)C3)n2)cc1OC (stereo not drawn) | ? | -2.2% | 28.7 | -21.4% | 23.0* | ?
S=c1[nH]nc(-c2ccccc2)o1 | 2.9% | 13.6% | 29.4 | 15.3% | 5.1 | -3.7%
COc1cc(/C=C2\CCC(C)C3=C(c4cc(OC)c(OC)c(OC)c4)C(C#N)=C(N)OC32)cc(OC)c1OC (stereo not drawn) | ? | 11.2µM* | / | ? | / | ?
CCc1ccc(CNC(=O)CSc2c3c(nc4ccc(Cl)cc24)CCCC3)cc1 | ? | -0.4%[46.1 µM] | / | / | / | -25.8%
Cc1occc1C(=O)N/N=C/C=C/c1ccccc1 | ? | ? | 84.7 | -21.1% | 41.1* | 20.1%
Cc1cccc(C)c1NC(=O)C(NC=O)c1ccccc1 (stereo not drawn) | 5.6%[46.1 µM] | 9.3% | -17.2 | 17.6% | -3.5 | -19.3%
Cc1ccc(CNC(=O)c2cc3c(=O)n4ccccc4nc3n(CC3CCCO3)c2=N)cc1 (stereo not drawn) | ? | ? | -6.2 | ? | -4.3 | -4.8%
Cc1ccc2cn[nH]c2c1NC(N)=S | -9.9%[46.1 µM] | -2.9% | 48.5* | 14.0% | 30.7 | 4.7%
O=C(NCc1cccnc1)c1ccc(NC(=O)c2ccc(Br)cc2)cc1 | ? | ? | -3.7 | ? | 0.8 | ?
CCCCCc1ccc(OCCC[n+]2ccccc2)c(CCCCC)c1 | 7.08µM* | ? | -12.1 | 10µM* | -2.5 | 17.8µM*
Cc1ccc(C(=O)Nc2cc3c(cc2Cl)OCCCO3)cc1 | ? | ? | 64.5* | -4.5% | 49.8* | 63.4%
CCCS(=O)(=O)NC(=O)C1(C)CCN(C(=O)c2cc3ccccc3s2)C1 (stereo not drawn) | / | / | / | / | / | -23.9%
O=C(Nc1ccc(OC(F)(F)F)cc1)C1=NCCN1 | ? | -3.8% | 38.3* | 15.9% | 40.4* | -4.9%
Cc1cc(C=C2C(=O)c3ccccc3C2=O)c(C)n1C | ? | -13.8% | 63.0* | 3.3% | 64.8* | -10.6%
COc1ccc(-c2cc(C(=O)NCCN3CCOCC3)no2)cc1OC | 23.1%[46.1 µM] | 4.2%[46.1 µM] | -1.4 | 14.7% | -4.7 | 2.2%
Fc1ccccc1CNCc1ccc2c(c1)OCO2 | / | / | 22.0 | 5.2% | 18.8* | 0.0%
Clc1ccc(-c2cnn3c(-c4ccncc4)ccnc23)cc1 | / | / | 88.6* | -4.0% | 34.9* | 28.6%
CCOC(=O)C1=C(CNCc2ccc(C)cc2)NC(=O)NC1c1cc(C)ccc1C (stereo not drawn) | -26.9% | 0.5% | -8.5 | 2.9% | -1.6 | ?
CCN(CC)CC(O)COc1ccc2c(c1)OCO2 (stereo not drawn) | ? | 2.0% | -3.2 | 3.1% | -1.3 | -19.2%
CCN(CC)S(=O)(=O)c1ccc(NN=C(C#N)C#N)cc1 | ? | ? | 12.6 | ? | 2.7 | 10µM*
Cc1ccc(S(=O)(=O)CC(=O)Nc2ncc([N+](=O)[O-])s2)cc1 | -2.9%[46.1 µM] | 15.6% | -4.3 | -8.6% | -2.4 | -1.5%
CCN(Cc1ccccc1)C(=O)c1oc2ccc(C)cc2c1C | ? | -10.9% | 48.4 | 32.2% | 12.9 | 19.7%
O=C1NC(=O)N(c2ccccc2)C(=O)/C1=C/c1ccc(Sc2ccccc2)o1 | ? | 0.4% | 0.3 | 11.4% | -1.6 | ?
CCOC(=O)c1cc2cc3ccccc3cc2[nH]1 | ? | ? | 150.2* | 0.1% | 54.1* | 44.9%
